# Compound activity from PubChem BioAssay.
# Most compounds without a hit are left out; they make up all but 7.5% or so of the library.
# FLuc counter – firefly luciferase modulation, counter-screen for miR-21 project. Potency, µM (doses to about 57.5 µM), without a hit: at the top dose activity change, negative = inhibition, usual class: inhibitors. purified FLuc, Km substrates, luminescence inhibition. hit rate 6.9% among 360,000. AID 588342;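 also: plate controls were vehicle for no effect and reference inhibitor for full effect; nearly all actives have a fitted effect of over 55% in size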
# Target sequence (P08659 whole entry, looked up): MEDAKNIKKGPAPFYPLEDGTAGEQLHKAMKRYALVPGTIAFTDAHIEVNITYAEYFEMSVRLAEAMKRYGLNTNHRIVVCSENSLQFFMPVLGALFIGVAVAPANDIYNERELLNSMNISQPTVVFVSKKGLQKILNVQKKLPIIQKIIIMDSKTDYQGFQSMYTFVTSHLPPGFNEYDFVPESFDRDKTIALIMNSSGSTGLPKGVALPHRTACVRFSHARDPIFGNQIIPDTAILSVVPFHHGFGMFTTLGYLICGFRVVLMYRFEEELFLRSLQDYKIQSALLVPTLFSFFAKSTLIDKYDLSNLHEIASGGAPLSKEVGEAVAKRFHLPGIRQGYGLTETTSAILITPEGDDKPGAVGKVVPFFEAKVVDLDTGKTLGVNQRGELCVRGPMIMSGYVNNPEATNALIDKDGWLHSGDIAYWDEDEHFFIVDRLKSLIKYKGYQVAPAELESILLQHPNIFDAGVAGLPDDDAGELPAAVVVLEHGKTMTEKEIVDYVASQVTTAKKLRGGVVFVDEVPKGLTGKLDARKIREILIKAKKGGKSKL
#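 Purified P. pyralis luciferase, 10 nM final, with Km-level 10 uM D-luciferin and 10 uM ATP in 50 mM Tris acetate pH 7.5, 10 mM Mg acetate, 0.01% Tween-20, 0.05% BSA; 6-point qHTS titration about 60 µM downward; luminescence read.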
# SMN2 splice enh – increases expression of the SMN2 splice variant; HEK293 SMN2-luciferase splicing reporter, luminescence, 30-36 h; hit rate 2.8% among 210,000; Potency, µM (titrated, usually from 46.1 µM), without a hit: at the top dose activity change, positive = activation, hits mostly activators; also: % of control where 0% means no effect; nearly all actives have a fitted effect of over 55% in size
#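 HEK293 cells carry an SMN2 […]–luciferase reporter in which exon 7 inclusion puts luciferase in frame. Cells were plated 10-12 h before compound addition, then incubated 30-36 h at 37C. ONE-Glo luminescence was read; sodium butyrate at 4.5 mM final served as control.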
# Rab9 promoter act – activators of Rab9 promoter; AID 485297; hit rate 2.8% among 320,000; Potency, µM (series often up to 9.22 µM), for the others: top-dose activation, negative = inhibition, usual class: activators; Huh7 Rab9 promoter-luciferase reporter, luminescence, 24 h; also: % of control where 0% means no effect; nearly all actives have a fitted effect of over 60% in size
#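 Promoter activation is measured as luciferase luminescence in Huh7 cells stably transfected with a Rab9 promoter–luciferase construct, following 24 h compound exposure at 37 °C and 10 min reagent incubation at ambient temperature.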
# ELG1 genotox – induces genotoxicity in HEK293T cells with luciferase-tagged ELG1. HEK293T ELG1-luciferase reporter, luminescence, 16 h. Potency, µM (doses to about 46 µM), without a hit: top-dose activity change, positive = activation, most hits filed as activators. hit rate 1.3% among 330,000; also: % of control where 0% means no effect; nearly all actives have a fitted effect of over 60% in size
#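 HEK293T cells expressing luciferase-tagged ELG1 were exposed to compound or DMSO vehicle for 16 hr at 37 °C and 5% CO2. Luciferase activity was then measured with ONE-Glo after 30 min at room temperature.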
# Luc counter – blocks Kinase-Glo luciferase, a counter-screen artifact; Kinase-Glo luciferase, ATP luminescence, 8 min; hit rate 0.28% among 200,000; Q27757; Potency, µM (doses to about 38.3 µM), inactives show at the top dose activity change, negative = inhibition, usual class: inhibitors; AID 1379; also: % is scaled to controls: 0 for no effect and ±100 for the full control effect; nearly all actives have a fitted effect of over 60% in size
#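 Kinase-Glo luciferase light output from ATP and luciferin was measured with 10 uM ATP, within the enzyme's linear range. Buffer: 50 mM imidazole pH 7.2, 50 mM KCl, 7 mM MgCl2, 0.01% Tween 20, 0.05% BSA; luminescence read after 8 min at ambient temperature.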
# NPC1 prom act – activators of NPC1 promoter; Huh7 NPC1 promoter luciferase reporter, 24 h; Potency, µM (titrated, usually from 9.22 µM), inactives show at the highest dose activation, actives largely listed as activators; hit rate 2.4% among 320,000; AID 485313; also: % of control where 0% means no effect; nearly all actives have a fitted effect of over 60% in size
#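 Readout is luciferase luminescence, reflecting NPC1 promoter activation in stably transfected Huh7 cells after 24 h compound exposure at 37 °C in reduced-serum medium with 10% FBS.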
# * hit, by the source's call; ? = inconclusive; / = no result given. Calls follow the shape of the dose curve; as a rule, active = well fitted curve in the direction sought with a large enough effect; inconclusive = small, poorly fitted or top-dose-only effect, or another doubt; inactive = no such curve, though single readings can be large; an effect the other way counts as inactive or inconclusive. Potency is read from the fitted curve at half-maximal effect.
SMILES,FLuc counter,SMN2 splice enh,Rab9 promoter act,ELG1 genotox,Luc counter,NPC1 prom act
COc1ccccc1C(=O)NNC(=O)c1ccccc1F,15.1µM*,25.1µM*,29.1%,?,-20.5%,?
COc1ccccc1-c1cc(C(=O)N2CCCc3ccccc32)no1,?,3.5%,14.3%,9.4%,2.0%,2.1%
c1ccc(-c2ccccc2-c2nc(-c3ccncc3)no2)cc1,-1.6%,3.16µM*,0.1%,-2.1%,2.8%,-2.9%
O=C(COC(=O)c1ccccc1F)Nc1ccc2c(c1)OCCO2,0.477µM*,/,-3.8%,5.4%,/,0.7%
CCc1ccc(NC(=O)CSc2nc(=O)n(Cc3ccncc3)c3c2CCC3)cc1,0.2%,/,/,/,/,/
CS(=O)(=O)N1CCN(c2nc(-c3ccc(F)cc3)cs2)CC1,10.7µM*,-25.1%,14.3%,-1.5%,-6.5%,11.3%
Cc1cccc(NC(=O)CCS(=O)(=O)c2cc(Br)cc3c2N(C(=O)C2CC2)CC3)c1,-5.3%,1.8%,/,/,/,/
Cc1ccc(NC(=O)c2ccc(OC(=O)CCN3C(=O)c4ccccc4C3=O)cc2)cc1,-19.0%,14.1µM*,1.78µM*,?,-6.0%,3.16µM*
Cc1[nH]c2ccccc2c1C(=O)CSC(=S)N(C)C1CCCCC1,15.1µM*,-1.5%,-2.3%,5.1%,0.2%,13.6%
Cc1ccc(NC(=S)N2CCCC(O)C2)cc1 (stereo not drawn),16.9µM*,?,24.9%,?,0.8%,2.6%
CCc1ccccc1-n1nnc(-c2nc(-c3ccccc3F)no2)c1C,1.2µM*,/,/,/,/,/
CC(=O)N=c1sc2cc(C)ccc2n1C,?,-16.2%,9.6%,12.6µM*,-0.1%,7.0%
COc1ccc(OC)c(-n2cnc3cc(C(=O)NCCc4ccccc4)ccc32)c1,-14.2%,/,/,/,/,/
Cc1ccc2nc(N/C(=N/S(=O)(=O)c3cccs3)c3ccccc3Cl)sc2c1,?,13.7%,-0.7%,-4.1%,0.3%,-3.5%
CCOc1cccc(C(=O)Nc2ccc(S(=O)(=O)Nc3cc(C)on3)cc2)c1,?,/,-1.2%,6.3%,/,0.8%
O=C(c1ccccc1)c1cnc(-c2ccc(Cl)cc2)s1,0.338µM*,?,0.316µM*,2.59µM*,?,0.355µM*
Cc1nc2ccc(-c3nc4ccccc4o3)cc2[nH]1,2.39µM*,?,0.447µM*,?,-11.6%,0.708µM*
Cc1ccc(NC(=O)CSc2nnc3[nH]c(=O)cc(-c4ccccc4)n23)cc1Cl,0.675µM*,/,/,/,/,/
Cc1cccc(C(=O)NCC(=O)OCC(=O)N2CCc3ccccc32)c1,-19.6%,-0.9%,1.0%,0.0%,-1.1%,-3.8%
COc1ccc(-c2cc(C(=O)Nc3ccc(C)c(C)c3)no2)cc1,-1.1%,/,22.5%,4.0%,/,10.2%
O=C1c2ccccc2S(=O)(=O)N1Cc1ccccc1[N+](=O)[O-],0.4%,/,-0.5%,-0.8%,/,7.9%
O=C1COc2ccc(C(=O)COC(=O)c3ccccc3[N+](=O)[O-])cc2N1,1.51µM*,/,?,9.4%,/,19.5%
COc1ccc(CCNC(=O)c2ccc3c(c2)CCN3S(=O)(=O)c2ccc(C)cc2)cc1,-6.2%,-12.1%,/,/,/,/
CC(Sc1cccc[n+]1[O-])C(=O)Nc1ccc(Oc2ccccc2)cc1 (stereo not drawn),-3.4%,6.9%,-0.7%,-0.2%,2.7%,0.8%
O=C(NCCc1cscn1)C1CCC(=O)N(Cc2ccc(Cl)cc2)C1 (stereo not drawn),3.01µM*,/,?,?,/,?
SMILES,FLuc counter,SMN2 splice enh,Rab9 promoter act,ELG1 genotox,Luc counter,NPC1 prom act
CN(C)S(=O)(=O)c1ccc(C(=O)Nc2ccc3ncccc3c2)cc1,15.1µM*,/,21.8%,?,/,22.4%
NC(=O)NCCC1=CCCCC1,6.8%,4.1%,-0.1%,-1.2%,7.7%,-5.5%
O=C(Nc1cccc(-c2nc3ccccc3o2)c1)C(F)(F)F,?,2.3%,/,/,/,/
CCOC(=O)c1sc(NC(=O)C2CC2)cc1C,?,5.2%,19.1%,6.2%,-0.7%,7.7%
O=C(c1cc(-c2ccc3c(c2)OCO3)on1)N1CCN(c2ccc(F)cc2)CC1,15.1µM*,-16.9%,4.3%,-0.3%,1.1%,-2.0%
Cc1cccc(NC(=O)c2sc3nc(N)c(C#N)cc3c2N)c1,9.53µM*,15.8µM*,2.51µM*,?,1.3%,2.82µM*
CNC(=O)C1CCC(Cn2c(=O)c3sccc3n(Cc3ccccc3)c2=O)CC1 (stereo not drawn),-2.1%,/,/,/,/,/
COc1ccc2cnn(-c3ccc(OC(F)(F)Cl)cc3)c(=O)c2c1OC,0.0%,/,25.6%,4.4%,/,21.5%
COC(=O)c1ccccc1NC(=O)Cn1c(=O)n(-c2ccc(C)cc2)c(=O)c2ccccc21,1.6%,10.6%,/,/,/,/
O=C(CSc1nc2ccc(NC(=O)C3CCCCC3)cc2s1)NCC1CCCO1 (stereo not drawn),16.9µM*,-8.8%,17.5%,-1.7%,0.8%,13.0%
COc1ccc(/C=C2\CCC(C3CCCC3)C2=O)cc1OC (stereo not drawn),10.7µM*,/,5.5%,?,/,?
CC1CCC(NC(=O)C2COc3ccccc3O2)CC1 (stereo not drawn),-4.8%,/,20.0%,14.6µM*,/,17.5%
COc1ccc(S(=O)(=O)N(C)C[C@H]2Oc3c(NC(=O)Nc4c(C)noc4C)cccc3C(=O)N([C@@H](C)CO)C[C@H]2C)cc1,/,/,/,1.4%,/,/
O=c1oc(-c2cccnc2)nc2ccccc12,3.0%,-13.3%,4.0%,0.3%,-5.1%,-2.8%
O=C(CNC(=O)C1CCCCC1)NCc1ccco1,0.3%,/,0.8%,-7.9%,/,-8.3%
Cc1ccc(NC(=O)NNC(=O)C2CCN(Cc3ccc(F)cc3Cl)CC2)cc1,-1.6%,/,-12.2%,-3.4%,-1.3%,0.4%
Cn1cc(/C=C2\SC(=O)N(c3ccccc3)C2=O)c2ccccc21,-7.0%,?,3.98µM*,?,-1.0%,3.55µM*
COCCOc1ccc(C(F)(F)F)cc1Nc1nc2ccccc2o1,15.1µM*,10.0%,-1.5%,?,-2.3%,-2.4%
COc1cc(/C=C2/C(=O)NN(c3cccc(Cl)c3)C2=O)cc(OC)c1O,21.3µM*,/,0.1%,9.2%,/,1.4%
COc1cc2c(=O)c(S(=O)(=O)c3ccc(F)cc3)cn(Cc3ccc(Cl)cc3)c2cc1OC,1.3%,?,/,/,/,/
CC(=O)c1ccc(NC(=O)c2cnc(N3CCCC3)nc2C)cc1,-1.6%,/,/,/,/,/
C/C(=N\NC(=O)C1COc2ccccc2O1)c1ccccn1 (stereo not drawn),-11.4%,-75.8%,-25.0%,11.6µM*,-2.4%,-12.3%
